In the library only some 8% were active in any assay of this set; here they are far more common.
MCF10A rerep = induces DNA re-replication in MCF 10a normal breast cells. MCF 10A DNA re-replication, Hoechst nuclear intensity, 48 h. Potency, µM (titrated, usually from 46.1 µM), for the others: at the highest dose activity, positive = re-replication, most hits filed as activators. 350,000 tested, 2.9% active. AID 624296; further: % of control where 0% means no effect; nearly all actives have a fitted effect of over 50% in size
SW480 rerep = DNA re-replication induction in SW480 cells | SW480 DNA re-replication, Hoechst DNA content imaging, 48 h | 340,000 tested, 1.8% active | AID 624297 | Potency, µM (series often up to 46.1 µM), for the others: at the highest dose re-replication activation, hits mostly activators; further: % of control where 0% means no effect; nearly all actives have a fitted effect of over 55% in size
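Image-based read-out: total Hoechst fluorescence of nuclei (405 nm excitation, 500-530 nm emission), with hits raising the fraction of high-intensity nuclei. SW480 colon cells incubated 48 hr with compounds at 37 C.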
HT1080 IDH1KD tx = HT-1080 IDH1 knockdown cell toxicity (counter line); AID 686971; HT-1080 IDH1 knockdown viability, ATP luminescence, 48 h; Potency, µM (series often up to 46.1 µM), for inactives: at the top dose activity, negative = toxicity, usual class: cytotoxic; 360,000 tested, 2% active;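 further: 0% = DMSO wells and -100% = cell-free medium wells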
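IDH1KD HT-1080 cells, 750/well, RPMI + 5% FBS; compound pinned after 2 h settling; 48 h, 37 °C; CellTiter-Glo luminescence; % activity normalised to DMSO and no-cell wells; curves fitted, classed by r2 and efficacy.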
KB-3-1 tox = kills parental KB-3-1 adenocarcinoma cells; KB-3-1 viability, CellTiter-Glo ATP luminescence, 72 h; Potency, µM (titrated, usually from 46.1 µM), actives largely listed as cytotoxic; AID 1347075; 400,000 tested, 1.4% active; further: on the % scale 0 is the no-effect control and ±100 the full control effect; nearly all actives have a fitted effect of over 60% in size
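Screening of KB-3-1 cells (DMEM, 10% FBS, phenol-red free) ran from lowest to highest compound concentration; after 72 h at 37 °C viability was read luminescently and curves fitted.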
HT1080-NT tox = kills 2HG-producing HT-1080-NT fibrosarcoma cells | Potency, µM (top dose mostly 46.1 µM), without a hit: top-dose activity, negative = less viability, hits mostly cytotoxic | 360,000 tested, 1.6% active | AID 686970 | HT-1080-NT fibrosarcoma viability, CellTiter-Glo ATP luminescence, 48 h;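 further: NT is the 2HG producing partner of a matched IDH1 knockdown line; 0% = DMSO-treated cells and -100% = media-only wells without cells; nearly all actives have a fitted effect of over 55% in size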
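Fibrosarcoma NT cells, 750 per well in 5% FBS RPMI, were exposed to compound for 48 hours. Viability: CellTiter-Glo luminescence.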
KB-V1 cytotox = kills drug-selected multidrug resistant KB-V1 cells | Potency, µM (series often up to 46.1 µM), hits mostly cytotoxic | KB-V1 MDR cells viability, CellTiter-Glo, 72 h | 400,000 tested, 3.4% active; further: on the % scale 0 is the no-effect control and ±100 the full control effect; nearly all actives have a fitted effect of over 60% in size
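Compound-treated KB-V1 multidrug-resistant cells, 72 h, 37 degrees C; viability by CellTiter-Glo. Fitted qHTS curves give the values.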
* hit, by the source's call; i = inactive; ? = inconclusive; nt = not tested or not shown; ! = not active in a repeat; [ ] = remark or other dose. The call rests on the fitted dose curve; in most records, active means well fitted curve in the direction sought with a large enough effect; inconclusive means small, poorly fitted or top-dose-only effect, or another doubt; inactive means no such curve, though single readings can be large; an effect the other way counts as inactive or inconclusive. Potency means the concentration at half of the fitted maximal effect.

SMILES	MCF10A rerep	SW480 rerep	HT1080 IDH1KD tx	KB-3-1 tox	HT1080-NT tox	KB-V1 cytotox
CCCCCCSc1cc(-c2nc3cc(C)ccn3c2NCCCC)ccc1OC	?	11%	23µM*	i	26µM*	21µM*!
C=CCN(CC=C)c1ncnc2[nH]ncc12	0%	0%	4%	i	3%	i
Cn1nnnc1Sc1ncnc2scc(-c3cccc4ccccc34)c12	?	7%	nt	16µM*	nt	i
COc1cc(N)c(N)cc1OC	nt	nt	nt	i	nt	i
CCC(C)NCCOCCOc1ccc(Cl)cc1Br (stereo not drawn)	3%	21%	?	i	21µM*	i
CSCCC(NC(=O)c1ccccc1Cl)C(=O)N1CCN(C(c2ccccc2)c2ccccc2)CC1 (stereo not drawn)	8%	13%	-10%	nt	-3%	nt
CCOC(=O)c1cnc(SCC(=O)Nc2sc(C)c(C)c2C#N)nc1N	0%	21µM*	-9%	?	2%	?
CC(C)COc1cccc(-c2cc(C(=O)N/N=C/c3ccncc3)c3ccccc3n2)c1	18µM*	4%	18µM*	?	-26%	?
CCn1c(N2CCN(S(=O)(=O)c3ccc(Cl)cc3)CC2)nc2ccccc21	-1%	-1%	?	?	-27%	8.2µM*
O=C(/C=C/c1ccccc1Cl)c1ccc[nH]1	?	4.6µM*	?	?	?	i
Cc1ccc(NC(=O)Cn2cccc2)cc1Cl	-7%	-3%	-16%	i	-7%	18µM*
C=CCN1CC[C@@H](O)C(=C)S1(=O)=O	nt	nt	nt	i	nt	i
COC(=O)c1cccc(NC2=NS(=O)(=O)c3ccccc32)c1	nt	nt	nt	i	nt	?
Cc1cc(C(=O)N/N=C/c2cccnc2)c2ccccc2n1	?	?	?	?	?	i
Cc1ccc2c(c1)c1c(c(=O)n(-c3ccccc3)c(=O)n1CC(=O)NCCC1=CCCCC1)n2C	nt	nt	nt	i	nt	i
CCOC(=O)NC(=O)CSc1nnnn1-c1ccc(Cl)cc1	1.8µM*	5.2µM*	0%	i	11%	i
CC(C)C(NS(=O)(=O)c1cccc2nsnc12)C(=O)N1CCc2ccccc2C1 (stereo not drawn)	-2%	8%	0%	i	1%	18µM*
Cc1cccc2cc(C(c3nnnn3Cc3ccccc3)N3CCCc4ccccc43)c(=O)[nH]c12 (stereo not drawn)	5.2µM*	4.6µM*	-1%	i	0%	i
C=C1C[C@H]2[C@@H]3C=C(C)C4=CC(=O)CC[C@]4(C)[C@H]3CC[C@]2(C)[C@@]1(OC(C)=O)C(C)=O	9%	-10%	-4%	i	2%	?
Cc1ccccc1S(=O)(=O)N1C(c2ccc(Cl)c(Cl)c2)CC=C(C(=O)O)C1c1cccc(Br)c1 (stereo not drawn)	nt	nt	?	i	?	i
Oc1ccc(C2C=C(c3ccc(F)cc3)Nc3ncnn32)cc1 (stereo not drawn)	8%	10µM*	14%	i	-1%	i
Nc1ccc2c(c1)C(=O)C(=O)c1ccccc1-2	?	3.7µM*	?	2.9µM*	4.6µM*	4.6µM*
COc1ccc(NC(=O)[C@H](Cc2c[nH]c3ccccc23)NC(=O)[C@@H]2Cc3ccccc3CN2)cc1	15µM*	?	?	i	?	i
O=C(NC1CCCCC1)NS(=O)(=O)c1ccc2c(c1)CCC2	-4%	-1%	23%	i	10%	i
COc1cccc(NC(=O)CCN2CCN(CCO)CC2)c1	nt	nt	nt	i	nt	i
Cc1ccc(C)c(N2CCN(C(=O)CCS(=O)(=O)c3cc4c(cc3Cl)NC(=O)CO4)CC2)c1	nt	nt	nt	?	nt	16µM*
COc1ccc(NS(=O)(=O)c2ccc(NC(=S)NC(=O)C(C)C)cc2)cc1	15%	7%	0%	i	-12%	i

Screening data as filed in PubChem.
